This is part of a sample that, as a whole, favours compounds with a hit. Of some 83,000 tested, about 20% had one in any assay.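 Interpretation: 100, growth as untreated; towards 0, rising growth inhibition; 0, no net growth; 0 to -100, cell death. Compounds scoring below 10 were considered active.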 Activity calls are given as the source filed them.

The subject of this assay is LOX IMVI melanoma. The experiment in a line: NCI-60 one-dose screen, 48 h (100 = growth as untreated, 0 = no growth, -100 = all killed). The following applies: 10 µM unless noted. As for the experimental part:
Growth inhibition of the LOX IMVI human tumor cell line is measured as a screen for anti-cancer activity. Cells are grown in 96 well plates and exposed to the test compound for 48 hours. Compounds are tested at a single concentration, which is 10^-5 M for most compounds. The reported endpoint is percent growth (GI% or GIPRCNT), where numbers from 0 - 100% represent growth inhibition, and numbers from -100% - 0 represent cell death. For example, a value of 40 represents 60% growth inhibition. A value of 0 means no net growth occurred over the course of the experiment. A value of -40 indicates 40% of cells at the beginning of the experiment died by the end of the experiment. A value of -100 means all cells are dead at the end of the experiment.
NCI-60 Human Tumor Cell Lines Screen was performed using the standard one-dose NCI protocol, which is described in more detail at https://dtp.cancer.gov/discovery_development/nci-60/default.htm.
Compounds with GIPRCNT values below 10 were considered active. Activity score was based on GIPRCNT using the following formula: […]
Score is 0 for GIPRCNT values of 100 or above, 50 for GIPRCNT values of 0, and 100 for GIPRCNT values of -100.
In the case of `CCN(CCNc1cc(OC)cc2cccnc12)CCc1ccccc1`, the growth was 86.5% (inactive).
With `Cc1cc2cc3cc(C)c(N)cc3[n+](C)c2cc1N` the figure was -4.56% (active).
Take `CC(=O)N1N=C(c2cccc(Nc3ccncc3)c2)CC1c1ccc2c(c1)OCO2` (stereo not given): the growth is 81.7% (inactive).
With `BrC(Br)(Br)c1cnc2ccccc2n1` the figure was 30.6% (inactive); with `O=C1Nc2c(ccc(Cl)c2Cl)/C1=C/c1ccc([N+](=O)[O-])cc1`, 89.5% (inactive); with `Cc1nc2sc(C(=O)Nc3ccccc3)c(N)c2cc1C(=O)c1ccc(C(F)(F)F)cc1`, 96.9% (inactive).
With `CCOC(=O)c1c(SC)nn(-c2cc(=O)[nH]c3ccc(Br)cc23)c1N` the figure was 90.1% (inactive).
On to `COc1cc(NCC(C)(O)CN(CC(C)C)CC(C)C)c2nc(C)ccc2c1` (stereo not given), for which the growth was 86.7% (inactive).
`COc1ccc(-c2cnnc3c(-c4cccc(C(F)(F)F)c4)cnn23)cc1`: the growth is 75.4% (inactive).
Under `CC(C)Cc1ccc(C(C)C(=O)NCc2c[nH]c3ccc(Cl)cc23)cc1` (stereo not given) stands 96% (inactive); under `CCN1C(=O)N(CC)C2NC(SC)=NC21` (stereo not given), 93.1% (inactive).
With `CCN(CC)CCCC(C)Nc1cc(-c2cccc(OC(F)(F)F)c2)nc2ccc(N3CCCC3)cc12` (stereo not given) the figure was -80.5% (active); with `CCCNC(=O)Oc1ccc(/C(=C(\C)c2ccccc2)c2ccc(OCCN3CCCCC3)cc2)cc1`, 73.8% (inactive); with `COc1ccc(C(O)c2cc3c(N)c(C(=O)Nc4ccc(Cl)cc4)sc3nc2C)cc1` (stereo not given), 29.2% (inactive).
With `CCc1c(Nc2ccc(C)cc2)nc(N)[nH]c1=O` the figure was 105% (inactive); with `NC(=S)N/N=C(/c1ccccc1)c1ccccc1N`, 96.1% (inactive); with `N#CSCC1CC(O)(c2ccccc2)C(c2ccccc2)C(c2ccc(F)cc2)O1` (stereo not given), -1.61% (active).
Regarding `CC(C)Cc1ccc(C(C)C(=O)NCc2ccc(Cn3c(=O)sn(-c4ccc(Cl)cc4)c3=O)cc2)cc1` (stereo not given), the growth was 76.1% (inactive).
Under `CCCCOc1ccc(/C=N/Nc2cc(C)nc3ccc(Cl)cc23)cc1` stands -94.7% (active); under `CN(C)Cc1c(-c2ccccc2)[nH]c2ccccc12`, 97.4% (inactive).
With `Nc1nnc2cc(Cl)ccc2n1` the figure was 87.9% (inactive); with `CCn1cc(C2NC(=O)c3ccccc3N2)c2cccc(C)c21` (stereo not given), 29.2% (inactive); with `COc1ccc(-c2ncc(-c3ccccc3)[nH]2)cc1OC`, 116% (inactive).
With `Nc1nc(N)nc(NCc2ccccc2)n1` the figure was 101% (inactive); with `COc1cc(NCCCN(CC(C)C)CC(C)C)c2ncccc2c1`, 85.3% (inactive); with `c1ccc(-c2nn(-c3ccccc3)[n+](-c3cccc4ccccc34)n2)cc1`, 12.7% (inactive).
Turning to `ClCC1(Cn2cnc3c(Cl)nc(Cl)nc32)COC1`, the growth is 45.2% (inactive).
Under `COc1ccc(-c2nc(N/N=C/c3c[nH]c4ccccc34)nc(N3CCOCC3)c2C#N)cc1` stands 102% (inactive); under `O=C(Nc1nc(-c2ccc(Br)cc2)cs1)c1cc(-c2ccc(Br)cc2)nc2ccc(Cl)cc12`, 94.8% (inactive); under `Cc1ccccc1CNc1ccc(N2CCOCC2)cc1`, 102% (inactive).
With `COc1ccc(-c2nc(SC(C)C)nc(NNC(N)=O)c2C#N)cc1` the figure was 76.7% (inactive); with `C=Cc1cc[n+](CCCCCCCCCCCC)cc1`, 99.7% (inactive); with `O=C1CCCN1c1cccc2cccnc12`, 95.6% (inactive).
Under `Clc1ccc(C2CC(c3cccc(Nc4ccncc4)c3)=NN2c2ccc(Cl)cc2)cc1` (stereo not given) stands -97.2% (active); under `O=C(N/N=C/c1ccc(O)c(O)c1)c1sc2ccccc2c1Cl`, 68.7% (inactive); under `CC1(C)[C@H](O)CC[C@]2(C)[C@@H]1CC[C@@]13C[C@@H](CC[C@H]12)[C@@](O)(CO)C3`, 103% (inactive).
In the case of `CCCCCCCCCCCCCCCC(=O)OC[C@@]1(O)C[C@@]23CC[C@@H]4C(C)(C)CCC[C@@]4(C)[C@@H]2CC[C@H]1C3`, the growth is 93.4% (inactive).
With `CC(=O)[C@@H]1CC[C@]2(C(N)=O)CC[C@]3(C)[C@H](CC[C@@H]4[C@@]5(C)CCC(=O)C(C)(C)[C@@H]5CC[C@]43C)[C@@H]12` the figure was 99.2% (inactive); with `C#CCn1cc(C=C2C(=O)NC(=S)NC2=O)c2cc(Cl)ccc21`, -46.1% (active).
Under `CN1CCN(c2ccc(NC3=C(Cl)C(=O)c4ncccc4C3=O)cc2C#N)CC1` stands -61.6% (active).

For the origin of these results see PubChem BioAssay (NCI).
